The list is not random: actives were taken first. Their share in the collection is about 18%.
TDP1 cell noCPT: qHTS for Inhibitors of human tyrosyl-DNA phosphodiesterase 1 (TDP1): qHTS in cells in absence of CPT; DT40 Tdp1-/- hTDP1 cells, no CPT, ATP luminescence, 48 h; Potency, µM (highest dose often 46.2 µM), inactives show at the highest dose activity change, negative = growth inhibition, actives largely listed as inhibitors; 420,000 compounds, 15% hits; further: potency means the concentration at half of the fitted maximal effect; nearly all actives have a fitted effect of over 55% in size
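DT40 Tdp1-/-;hTDP1 cells, no CPT (DMSO vehicle only), 400 cells/well; compounds pin-transferred; ≥48 hr, 37 °C; CellTiter-Glo 30 min RT dark, luminescence read.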
TDP1 inh: TDP1 (human) enzyme inhibition; Potency, µM (series often up to 130 µM), inactives show at the top dose activity change, negative = inhibition, most hits filed as inhibitors; 350,000 compounds, 0.28% hits; recombinant TDP1, AlphaScreen DNA substrate cleavage; further: potency means the concentration at half of the fitted maximal effect; nearly all actives have a fitted effect of over 40% in size
Target sequence (Q9NUW8 whole entry, looked up): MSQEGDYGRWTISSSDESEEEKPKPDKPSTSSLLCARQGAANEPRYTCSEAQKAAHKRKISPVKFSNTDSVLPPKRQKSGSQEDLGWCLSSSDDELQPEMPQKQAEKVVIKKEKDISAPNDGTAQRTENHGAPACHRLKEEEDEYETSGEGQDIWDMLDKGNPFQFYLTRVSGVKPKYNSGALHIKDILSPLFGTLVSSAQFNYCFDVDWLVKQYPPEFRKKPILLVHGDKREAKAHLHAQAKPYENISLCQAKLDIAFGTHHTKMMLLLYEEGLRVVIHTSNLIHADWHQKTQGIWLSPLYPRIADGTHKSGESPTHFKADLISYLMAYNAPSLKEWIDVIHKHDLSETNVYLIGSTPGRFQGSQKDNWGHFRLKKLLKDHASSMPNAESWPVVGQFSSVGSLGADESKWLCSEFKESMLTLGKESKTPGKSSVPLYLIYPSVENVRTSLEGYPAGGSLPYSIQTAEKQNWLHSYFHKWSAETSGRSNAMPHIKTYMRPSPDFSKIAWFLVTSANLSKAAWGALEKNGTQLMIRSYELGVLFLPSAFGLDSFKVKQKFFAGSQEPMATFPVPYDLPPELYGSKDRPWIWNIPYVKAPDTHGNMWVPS
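AlphaScreen read-out: signal falls as enzyme removes the 3' tyrosine-FITC from a 5'-biotinylated DNA oligo (15 nM, 5 min, RT). Enzyme was E. coli-made recombinant Tdp1 at 1 nM, exposed to compound for 15 min beforehand; beads 10 ug/ml, 10 min.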
Six1-Eya2 blk: inhibitors of human Six1/Eya2 interaction | 360,000 compounds, 0.56% hits | activity change, % (no concentration beside the values) | AlphaScreen GST-Six1/His-Eya2 binding, biochemical; active compounds read low | Q15475+O00167; in the data active means activity change below about -65%; inconclusive means mostly about -30% to -63%
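Homogeneous AlphaScreen proximity assay pairing GST-Six1 with His-tagged Eya2 (added as 5X mix: 250 nM and 500 nM) in 50 mM Tris pH 8.0, 300 mM NaCl, 1 mM TCEP. Glutathione donor and nickel acceptor beads; 1 h, 37 °C, dark.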
TDP1 cell CPT: growth inhibition of DT40 Tdp1-/-;hTDP1 cells with camptothecin (screen for TDP1 inhibitors); chicken DT40 Tdp1-/-;hTDP1 cells + 20 nM CPT, ATP luminescence, 48 h; Potency, µM (titrated, usually from 46.2 µM), inactives show at the highest dose activity change, negative = growth inhibition, actives largely listed as inhibitors; 420,000 compounds, 12% hits; AID 686979; further: potency means the concentration at half of the fitted maximal effect; nearly all actives have a fitted effect of over 55% in size
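Chicken DT40 Tdp1-/- cells complemented with human TDP1, 400 cells/well, exposed to compounds plus 20 nM camptothecin for at least 48 h at 37 C; viability read as ATP content by CellTiter-Glo luminescence.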
IL-1B inflam inh: inhibitors of inflammasome signaling (IL-1 beta secretion). AID 743279. activity change, % at 57.5 µM. THP-1 LPS/ATP IL-1B secretion, AlphaLISA, 16 h; active compounds read low. 360,000 compounds, 4.7% hits; in the data active means activity change below about -50%; inconclusive means mostly about -30% to -49%
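Secreted IL-1B measured by AlphaLISA bead assay after 16 h compound exposure of THP-1 cells; compounds (final up to 57.5 uM) added 1 h before LPS (250 ng/mL) and ATP (1.25 mM) stimulation; lower signal means less secretion.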
CtBP-E1A inh: inhibitors of CtBP/E1A interaction; activity change, % (test concentration not listed); AID 651724; AlphaScreen GST-E1A/His-CtBP binding, 1536-well; active compounds read low; 340,000 compounds, 0.49% hits; in the data active means activity change below about -65%; inconclusive means mostly about -30% to -63%
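GST-E1A and His-tagged CtBP (125 nM each as 5X stock) were preincubated with pin-transferred compound for 2 h at 37 °C in the dark, then glutathione donor and nickel acceptor beads were added for 1 h before AlphaScreen reading.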
* marks the source's active call; other numbers are inactive results; [ ] = dose if it differs, or a comment. Unless noted, the call rests on the fitted dose curve; in most records, active means well fitted curve in the direction sought with a large enough effect; inconclusive means small, poorly fitted or top-dose-only effect, or another doubt; inactive means no such curve, though single readings can be large; an effect the other way counts as inactive or inconclusive. On the % scale 0 is the no-effect control and ±100 the full control effect.

COc1ccccc1Cn1c(=O)c2ccccc2n2c(SCc3csc(C)n3)nnc12 was read as TDP1 cell noCPT inconclusive, TDP1 inh 6.2%, Six1-Eya2 blk 2.1, TDP1 cell CPT inconclusive, IL-1B inflam inh -54.6* and CtBP-E1A inh 4.8.
`Cc1ccc(C(=O)N/N=C/c2ccc(-c3ccc(Br)cc3[N+](=O)[O-])o2)o1` gave TDP1 cell noCPT inconclusive, TDP1 inh 4.3%, Six1-Eya2 blk inconclusive, TDP1 cell CPT inconclusive, IL-1B inflam inh -85.1* and CtBP-E1A inh -20.4.
Screening COc1ccc(OC)c(Cc2nnc(CCC(=O)N3CCCCC3c3nccs3)o2)c1 (stereo unspecified) returned TDP1 cell noCPT -8.0%, TDP1 inh 7.7%, Six1-Eya2 blk -17.6, TDP1 cell CPT -19.6% and IL-1B inflam inh 9.4.
Screening CN1CCc2c(sc3c2c(=O)n(-c2cccc(Cl)c2)c2nncn32)C1 returned TDP1 cell noCPT -29.0%, Six1-Eya2 blk -0.5, TDP1 cell CPT inconclusive, IL-1B inflam inh 6.6 and CtBP-E1A inh -4.1.
Screening Cc1[nH]n(C(C)(C)C)c(=O)c1Sc1ccc(Cl)cc1 returned TDP1 cell noCPT inconclusive, TDP1 inh -0.5%, Six1-Eya2 blk 15.4, TDP1 cell CPT -27.8%, IL-1B inflam inh 0.0 and CtBP-E1A inh 24.4.
Screening O=C(CN1C(=O)NC2(CCCC2)C1=O)NCc1cccc(Cl)c1 returned TDP1 cell noCPT -16.5%, TDP1 inh -1.0%, Six1-Eya2 blk 2.7, TDP1 cell CPT -16.7%, IL-1B inflam inh -59.0* and CtBP-E1A inh 2.5.
`Cc1cc(C(=O)Cn2nnc3ccccc3c2=O)c(C)n1Cc1cccs1` gave TDP1 cell noCPT 18.4µM*, TDP1 inh 5.2%, Six1-Eya2 blk -16.3, TDP1 cell CPT 29.1µM*, IL-1B inflam inh -10.8 and CtBP-E1A inh -24.3.
O=c1c2ccccc2c(C=Nc2ccc(S(=O)(=O)Nc3ncccn3)cc2)c(O)n1-c1cccc(Cl)c1 was read as TDP1 inh 1.2%.
COc1cccc(CN(C(=O)c2ccccc2)C2CCS(=O)(=O)C2)c1 (stereo unspecified) was read as TDP1 cell noCPT 11.4%, TDP1 inh 2.2%, Six1-Eya2 blk 1.1, TDP1 cell CPT 1.6%, IL-1B inflam inh -6.2 and CtBP-E1A inh 4.1.
`Cc1cc(CN2CCN(c3ccccc3F)CC2)cs1` gave TDP1 cell noCPT inconclusive, TDP1 inh 10.3% and TDP1 cell CPT -28.5%.
Screening CCCn1c(C2CCCN2c2nc(-c3cccc(Br)c3)cs2)nc2cc(Cl)c(Cl)cc21 (stereo unspecified) returned TDP1 cell noCPT 18.4µM*, Six1-Eya2 blk 1.0, TDP1 cell CPT inconclusive, IL-1B inflam inh -5.6 and CtBP-E1A inh -0.5.
Screening COc1ccc(CCN(Cc2cccs2)S(=O)(=O)c2ccc(S(=O)(=O)N3CCCCCC3)cc2)cc1OC returned TDP1 cell noCPT 9.2µM*, TDP1 inh 1.8%, Six1-Eya2 blk 6.9, TDP1 cell CPT inconclusive, IL-1B inflam inh 5.6 and CtBP-E1A inh -0.2.
For CCSc1nnc(N(CCC#N)CCC#N)s1 the results were TDP1 cell noCPT 3.0%, TDP1 inh 6.9%, Six1-Eya2 blk 1.5, TDP1 cell CPT -0.4%, IL-1B inflam inh -27.8 and CtBP-E1A inh 2.3.
For CCOc1cc(-n2ncc(C#N)c2N)nc(SC)n1 the results were TDP1 cell noCPT -2.4%, TDP1 inh 0.7%[56.1 µM], Six1-Eya2 blk -0.6, TDP1 cell CPT 0.1%, IL-1B inflam inh -10.9 and CtBP-E1A inh 2.0.
Cc1ccc(C(=O)NCC(c2cccs2)S(=O)(=O)c2cccs2)cc1 (stereo unspecified) was read as TDP1 cell noCPT 9.2µM*, TDP1 inh 5.2% and TDP1 cell CPT 20.6µM*.
`c1ccc2c(N3CCCCC3)nc(N3CCCCC3)nc2c1` gave TDP1 cell noCPT inconclusive, TDP1 inh 6.0%, Six1-Eya2 blk 1.1, TDP1 cell CPT 18.4µM*, IL-1B inflam inh 4.1 and CtBP-E1A inh 11.7.

Screens: PubChem BioAssay, National Center for Advancing Translational Sciences (NCATS)
